These results are taken from the supplement of paper PMC6555819.

What all share (experiment): PBM binding z-score (relative to random genomic background probes); higher = stronger binding; sequences stand for … in GC…GCGATTGACAGCGTAGAATGAAGG
The test system of experiment [1] is RARb homodimer (NR concentration 270 nM). The procedure, abridged:
(§1)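 Regression normalization was applied to scanned fluorescence from custom Agilent 4×180K protein-binding microarrays. Before scanning, arrays were incubated 1 h with ligand-free nuclear receptor dimers, and binding was detected with antibodies against each partner (one per run). Binding z-scores use the random background probes as reference.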

Experiment [2] concerns RARg:RXRa (NR concentration 270 nM, RXRa partner concentration 90 nM). The method in brief:
as §1

The subject of experiment [3] is RARg homodimer (NR concentration 270 nM). The procedure, abridged: as §1
Experiment [4] relates to RXRa DBDmut IVT, anti-RXR (DBD mutation: RXRa K156A/R161A, NR concentration 90 nM). The procedure, abridged:
as §1

The subject of experiment [5] is RXRa homodimer (NR concentration 180 nM). The method in brief:
as §1

Experiment [6] concerns THRa:RXRa (NR concentration 90 nM, RXRa partner concentration 90 nM). The method in brief:
as §1

The test system of experiment [7] is THRa homodimer (NR concentration 90 nM). The procedure, abridged: as §1
Experiment [8] has as its system VDR homodimer (NR concentration 270 nM). The method in brief:
as §1

On to GATACAGGGTCAGCTAGAGGCCAGAGTCTGGAAA, for which the PBM binding z-score was determined as 3.39 in experiment [1]; 6.56 in experiment [2]; 5.07 in experiment [3]; 1.7 in experiment [4]; 4.07 in experiment [5]; 2.9 in experiment [6]. The PBM binding z-score in experiment [7] came to 0.144; in experiment [8] it was 0.522.

CGAAATAGGTCAAGGACAGTGAATCTCCGCACGC: the PBM binding z-score in experiment [1] turned out to be 3.69; in experiment [2], 5.2; in experiment [3] it was 6.01; in experiment [4] it was 1.55; in experiment [5] it was 4.67; in experiment [6], 3.1. In addition, the PBM binding z-score is 1.7 in experiment [7] and 0.593 in experiment [8].

Turning to TTGCCTAGGTCATGGGCCAGTATACCACGCGAAC, the PBM binding z-score in experiment [1] turned out to be 3.1; in experiment [2], 4.39; in experiment [3], 4.41; in experiment [4], 0.413; in experiment [5] it was 3.94; in experiment [6] it was 3.35. In addition, the values for the PBM binding z-score in experiment [7] and in experiment [8] were 1.54 and 0.622, respectively.

Consider ATCTCAAGGTAACAAGTTCAGTGAAAGAGAGGAC, for which the PBM binding z-score in experiment [1] stood at 2.19; in experiment [2], 1.79; in experiment [3] it was 1.79; in experiment [4], 1.34; in experiment [5], 1.23; in experiment [6] it was 2.16. Also, the PBM binding z-score was found to be 1.54 in experiment [7] and 2.9 in experiment [8].

Regarding CGCCCAAGGTCATAGGAGGTCAGTGAAGACAGAT, the PBM binding z-score in experiment [1] was 5.6; in experiment [2], 6.7; in experiment [3] it was 7.14; in experiment [4], 3.41; in experiment [5], 6.07; in experiment [6], 5.34. Moreover, the PBM binding z-score in experiment [7] is 3.1; in experiment [8] it was 3.97.

With TCATATAGGTAATACAGGTGAAACTCGGCATCTA, the PBM binding z-score in experiment [1] stood at 0.77; in experiment [2] it was 0.826; in experiment [3] it was 0.818; in experiment [4] it was 1.45; in experiment [5] it was 1.1; in experiment [6], 1.23. In addition, the PBM binding z-score stood at 0.391 in experiment [7] and 0.169 in experiment [8].

Turning to CAAACTAGGTCAAAGTCAAAGTCGGTTTGTGCCA, the PBM binding z-score in experiment [1] was found to be 3.06; in experiment [2], 3.87; in experiment [3], 4.41; in experiment [4], 2.32; in experiment [5] it was 3.11; in experiment [6], 2.81. Also, the PBM binding z-score is 0.817 in experiment [7] and 1.05 in experiment [8].
